# High-throughput results from PubChem.
# An excerpt weighted towards active compounds, which were near 1.8% of everything screened.
# PME-1 primary: PME-1 inhibitors via competitive probe labeling, primary screen, biochemical, fluorescence polarization, FP-Rh probe, HTS; Protein phosphatase methylesterase 1 (Homo sapiens), Q9Y570; recombinant PME-1; inhibition, % at 5.9 µM; 0.53% of 320,000 active; AID 2130, 2009;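 active means inhibition above the campaign mean of all compounds plus 3 SD, cut at about 26% in these data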;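 further: competitive labeling of PME-1 active site by serine hydrolase directed probe; inhibitors block probe labeling so polarization falls and inhibition rises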
# PAD4 inh: human PAD4 inhibitors, primary screen, biochemical, fluorescence polarization, 1536-well format. recombinant PAD4, RCA probe fluorescence polarization. inhibition, % at 6.36 µM. AID 485272, 2010. 0.41% of 330,000 active. Protein-arginine deiminase type-4 (Homo sapiens), Q9UM07;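 active means percent inhibition above a cutoff equal to the mean of all tested compounds plus 3 SD, cut at about 15% in these data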
# LYPLA2 inh: LYPLA2 inhibitors, primary screen, counter-screen for PME1 inhibitor project, biochemical, fluorescence polarization, FP-Rh probe ABPP; 0.38% of 320,000 active; recombinant LYPLA2; Acyl-protein thioesterase 2 (Homo sapiens), O95372; inhibition, % at 5.9 µM;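 active means inhibition above the screen-wide mean plus 3 SD, limit set per campaign, cut at about 26% in these data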
# Target sequence (O95372 whole entry, looked up): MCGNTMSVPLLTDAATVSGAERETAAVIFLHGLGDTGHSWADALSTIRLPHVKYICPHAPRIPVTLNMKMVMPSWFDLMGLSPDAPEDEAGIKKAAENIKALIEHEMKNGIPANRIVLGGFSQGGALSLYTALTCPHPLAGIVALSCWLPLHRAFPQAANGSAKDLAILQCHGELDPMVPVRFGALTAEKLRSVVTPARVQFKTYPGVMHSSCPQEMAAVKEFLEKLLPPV
# GSTO1 counter: inhibitors of recombinant GSTO1, primary screen, counter-screen for RBBP9 inhibitor project, biochemical, fluorescence polarization; Glutathione S-transferase omega-1 (Homo sapiens), P78417; activity-based probe fluorescence polarization; inhibition, % at 5.96 µM; 1.1% of 300,000 active;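 active means inhibition above the campaign mean inhibition plus 3 SD, cut at about 35% in these data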
# Fam108B inh: mouse Fam108B serine hydrolase inhibitors, primary screen, counter-screen for RBBP9 inhibitor project, biochemical, fluorescence polarization; recombinant Fam108B, FP-Rh probe fluorescence polarization; inhibition, % at 9.51 µM; 0.33% of 300,000 active; AID 1947, 2009;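 active means inhibition above the screen mean inhibition plus 3 SD, computed separately per campaign, cut at about 18% in these data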;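 further: inhibitors lower polarization as less probe binds the enzyme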
# LYPLA1 counter: LYPLA1 inhibitors, primary screen, counter-screen for PME1 inhibitor project, biochemical, fluorescence polarization, FP-Rh probe ABPP; Acyl-protein thioesterase 1 (Homo sapiens), O75608; recombinant LYPLA1; inhibition, % at 5.9 µM; AID 2174, 2009; 0.16% of 320,000 active;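 active means inhibition above the mean of all tested compounds plus 3 SD, set per campaign, cut at about 14% in these data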;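 further: inhibitors block serine hydrolase probe labeling of LYPLA1 so polarization falls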
# Target sequence (O75608 whole entry, looked up): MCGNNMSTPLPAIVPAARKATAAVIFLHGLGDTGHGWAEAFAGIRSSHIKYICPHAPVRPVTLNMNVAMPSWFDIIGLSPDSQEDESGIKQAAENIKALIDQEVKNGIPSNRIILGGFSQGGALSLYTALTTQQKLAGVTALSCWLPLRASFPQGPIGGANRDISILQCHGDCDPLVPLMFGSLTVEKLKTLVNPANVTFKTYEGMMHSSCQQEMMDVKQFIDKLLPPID
# PAD4 FP conf: human PAD4 inhibitors, confirmation, biochemical, fluorescence polarization; inhibition, % at 6.36 µM; AID 488796, 2010; 28% of 1,200 active; recombinant PAD4, RCA probe fluorescence polarization; shares compounds with PAD4 inh;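 active means mean inhibition across replicates above the hit cutoff set by the earlier primary screen, cut at about 15% in these data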;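 further: inhibitors block active-site labeling by the probe so polarization falls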
# Numbers stand for hits; n = inactive; x = no result shown.
SMILES,PME-1 primary,PAD4 inh,LYPLA2 inh,GSTO1 counter,Fam108B inh,LYPLA1 counter,PAD4 FP conf
Cc1ccc(NC(=O)C(C)N2CCOCC2)c(C(=O)c2ccccc2)c1 (configuration not stated),n,40,n,n,n,n,n
CCC(=O)N(Cc1cc(=O)[nH]c2ccccc12)c1cccc(C)c1,n,46,n,n,n,n,33
CCC(=O)Oc1ccc(C(=O)Nc2cccc(NC(=O)c3ccco3)c2)cc1,n,n,n,n,n,n,x
CC(=O)Nc1ccc(N(C(=O)c2ccco2)C(C(=O)NC2CCCCC2)c2ccccc2)cc1 (configuration not stated),n,n,n,n,n,n,x
NC(=S)N/N=C/c1coc2c(ccc3ccccc32)c1=O,n,n,n,n,n,n,x
COc1cccc(COc2ccc3c(C)c(Cc4ccccc4)c(=O)oc3c2)c1,n,n,n,n,n,n,x
Cc1cc2cc(CNC(=O)COc3ccccc3)ccc2n1C,n,33,n,n,n,n,n
Brc1ccc(-c2nc(-c3ccncc3)no2)o1,n,15,n,n,n,n,n
COc1ccc(N/C=C2\CCc3ccccc3C2=O)cc1,n,n,n,n,n,n,x
CC(=O)Nc1cccc(C(=O)N/N=C/c2ccc(F)cc2)c1,n,n,n,n,n,n,x
COC(=O)c1sccc1NC(=O)c1cccc(OC)c1,n,n,n,n,n,n,x
Cc1ccc(C(C[N+](=O)[O-])c2c(C)[nH]n(-c3ccccc3)c2=O)cc1 (configuration not stated),n,17,n,76,n,n,n
O=C(/C=C/c1ccccc1)C1=C(O)C(=O)N(CCO)C1c1ccccc1[N+](=O)[O-] (configuration not stated),n,24,n,n,n,n,n
O=C(c1cc2c(s1)CCCCC2)N1CCN(c2ncccn2)CC1,n,n,n,n,n,n,x
O=C(CN1CCOCC1)Nc1nc2ccc(Br)cc2s1,n,17,n,n,n,n,n
Cc1ccc(S(=O)(=O)CCc2nc3ccccc3n2CCC#N)cc1,n,n,n,n,n,n,x
O=c1cc(-c2ccc(Br)cc2)[nH][nH]1,n,56,n,n,n,n,n
COc1ccc(C(=O)Nc2nc3ccccc3s2)c(OC)c1,n,22,n,n,n,n,55
Cn1c(CCN2CCN(c3ccccn3)CC2)nc2cc(NS(=O)(=O)c3ccc(Cl)cc3)ccc21,n,n,n,n,n,n,x
CN(c1ccc(C(=O)NCC2CCCO2)cc1)S(C)(=O)=O (configuration not stated),n,15,n,n,n,n,n
CC(=O)N1CCN(c2ccc(NCc3cccs3)cc2)CC1,n,17,n,n,n,n,n
Cc1cc(C(C)(C)C)c(O)c(C(C)(C)C)c1,n,n,n,n,n,n,x
CC(=O)Nc1ccc(-c2nnn(CC(=O)Nc3ccc4c(c3)OCO4)n2)cc1Cl,n,n,n,n,n,n,x
COc1ccccc1NC(=O)COC(=O)c1cc2ccccc2cc1O,n,n,n,x,x,n,x
CCOC(=O)C1Nc2ccc(Br)cc2C2C=CCC12 (configuration not stated),n,n,n,n,n,n,x
SMILES,PME-1 primary,PAD4 inh,LYPLA2 inh,GSTO1 counter,Fam108B inh,LYPLA1 counter,PAD4 FP conf
O=C(N/N=C\c1ccc(-c2ccccc2[N+](=O)[O-])o1)C1COc2cc3ccccc3cc2O1 (configuration not stated),n,17,n,n,n,n,n
CCOc1ccc2c(O)csc2c1,n,24,n,n,n,n,20
COc1ccc(C(=O)Nc2nnc(Cc3ccc(OC)c(OC)c3)s2)c(OC)c1,n,22,n,n,n,n,32
O=C(O)c1cc(S(=O)(=O)Nc2ccc3oc(=O)sc3c2)ccc1O,n,37,n,60,n,n,19
Cc1nn(-c2ccccc2C(=O)O)c(=O)c2ccccc12,n,n,n,n,n,n,x
CC1=C(C#N)C(=O)OC(C)(C)C1,n,47,n,n,n,n,15
COc1ccc(/C=C2\N=C(SC)SC2=O)cc1OC,n,n,n,n,n,n,x
COc1ccc(S(=O)(=O)N2CCCOC2CNC(=O)C(=O)NCc2cccnc2)cc1 (configuration not stated),n,n,n,n,n,n,x
Cc1ccc(CNC(=O)CCCC(=O)c2ccccc2)cc1,n,n,n,n,n,n,x
O=C(O)c1cc(NS(=O)(=O)c2ccc(F)cc2)cc(NS(=O)(=O)c2ccc(F)cc2)c1,x,n,x,x,x,x,x
CC(C)(C)c1ccc(C(=O)NCCOc2ccccc2)cc1,n,18,n,n,n,n,n
COc1cc(C2C(C#N)=C(N)Oc3n[nH]c(-c4cccnc4)c32)ccc1OCC(N)=O (configuration not stated),n,21,n,n,n,n,n
CN(C)S(=O)(=O)c1cccc(NC(=O)CSc2cccc3cccnc23)c1,n,n,n,n,n,n,x
COc1ccc(OC)c(C2C(C#N)=C(N)Oc3c2c(C)nn3-c2ccc(C)cc2)c1 (configuration not stated),n,54,n,35,n,n,n
CCOc1ccccc1C(=O)NCC(=O)NCCCc1ccccc1,n,62,n,n,n,n,n
O=C(CSC1=NCCS1)Nc1nc2ccccc2s1,n,17,n,n,n,n,n
CCN(CC)S(=O)(=O)c1ccc2c(c1)c(=O)c(C(=O)N1CCN(c3ccccn3)CC1)cn2C,n,20,n,n,n,n,n
O=C(O)CSc1nnc(-c2ccccc2)c(-c2ccccc2)n1,n,n,n,n,n,n,x
N#CC1=C(N)Oc2n[nH]c(-c3cccs3)c2C1c1ccsc1 (configuration not stated),n,17,n,n,n,n,n
O=C1C=C(Nc2ccc(F)cc2)c2ccccc2C1=O,n,40,n,x,x,n,38
Cc1[nH]n(-c2ccccc2)c(=O)c1C(c1cccc([N+](=O)[O-])c1O)c1c(C)[nH]n(-c2ccccc2)c1=O,n,64,n,64,n,n,n
COc1ccc(S(=O)(=O)N2CCCC2CNC(=O)C(=O)NCc2cccs2)cc1 (configuration not stated),n,n,n,n,n,n,x
Cc1[nH][nH]c(=O)c1N=Nc1ccc(S(N)(=O)=O)cc1,n,n,n,n,n,n,x
CCOc1ccc2c(c1)C(C)=CC(C)(C)N2,n,n,n,x,x,n,x
CC(=O)c1ccc(S(=O)(=O)Nc2ccc(N3CCOCC3)cc2)cc1,n,n,n,n,n,n,x
